Drawing on ChEMBL document CHEMBL1961873, “Compounds: GSK PKIS; Assays: Nanosyn kinase panel” (2012), this text covers inhibition for 17 molecules.

As a reminder, the inhibition is the drop in the measured response relative to a control, in per cent.

Assay [1] concerns the target Casein kinase I isoform gamma-2 (Homo sapiens) (UniProt P78368). Conditions: at 1 µM.
Assay [2] has as its target Casein kinase I isoform gamma-3 (Homo sapiens) (UniProt Q9Y6M4). Conditions: at 0.1 µM.
Assay [3] shares this target. Conditions: at 1 µM.
Assay [4] deals with Cyclin-dependent kinase 1 (Homo sapiens) (UniProt P06493). The following applies: at 0.1 µM.
Assay [5] shares this target. Conditions: at 1 µM.
The target of assay [6] is Cyclin-dependent kinase 2 (Homo sapiens) (UniProt P24941). The following applies: at 0.1 µM.
Assay [7] shares this target. The following applies: at 1 µM.
The target is the same in assay [8]. The following applies: at 0.1 µM. This is another data set of the same source.
Assay [9] has the same target. The following applies: at 1 µM. This is another data set of the same source.
Assay [10] deals with CDK3/Cyclin E (Homo sapiens) (UniProt P24864+Q00526). The following applies: at 0.1 µM.

The structures appear in SMILES notation.

Chain of Casein kinase I isoform gamma-2 (Homo sapiens) (P78368 whole entry, looked up, canonical isoform): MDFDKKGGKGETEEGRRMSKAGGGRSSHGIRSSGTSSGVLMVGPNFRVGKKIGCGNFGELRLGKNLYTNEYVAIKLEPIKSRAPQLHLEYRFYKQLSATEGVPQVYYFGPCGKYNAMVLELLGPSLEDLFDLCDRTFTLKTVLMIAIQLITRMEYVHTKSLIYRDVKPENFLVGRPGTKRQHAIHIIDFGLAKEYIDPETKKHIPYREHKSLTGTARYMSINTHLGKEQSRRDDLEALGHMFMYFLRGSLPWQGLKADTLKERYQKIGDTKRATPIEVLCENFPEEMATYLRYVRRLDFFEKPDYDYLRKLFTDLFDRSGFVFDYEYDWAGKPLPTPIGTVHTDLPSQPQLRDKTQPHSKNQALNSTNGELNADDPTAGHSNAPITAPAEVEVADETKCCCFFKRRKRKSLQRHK
Chain of Cyclin-dependent kinase 1 (Homo sapiens) (P06493 whole entry, looked up): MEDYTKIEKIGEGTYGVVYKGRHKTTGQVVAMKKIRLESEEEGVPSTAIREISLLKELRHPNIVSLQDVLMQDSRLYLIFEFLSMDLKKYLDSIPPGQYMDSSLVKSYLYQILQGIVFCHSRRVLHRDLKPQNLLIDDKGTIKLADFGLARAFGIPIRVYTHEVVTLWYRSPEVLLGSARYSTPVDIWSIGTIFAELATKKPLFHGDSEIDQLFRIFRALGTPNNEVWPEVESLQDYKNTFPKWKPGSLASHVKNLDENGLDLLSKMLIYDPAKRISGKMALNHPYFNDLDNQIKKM
Chain of CDK3/Cyclin E (Homo sapiens) (P24864 whole entry, looked up): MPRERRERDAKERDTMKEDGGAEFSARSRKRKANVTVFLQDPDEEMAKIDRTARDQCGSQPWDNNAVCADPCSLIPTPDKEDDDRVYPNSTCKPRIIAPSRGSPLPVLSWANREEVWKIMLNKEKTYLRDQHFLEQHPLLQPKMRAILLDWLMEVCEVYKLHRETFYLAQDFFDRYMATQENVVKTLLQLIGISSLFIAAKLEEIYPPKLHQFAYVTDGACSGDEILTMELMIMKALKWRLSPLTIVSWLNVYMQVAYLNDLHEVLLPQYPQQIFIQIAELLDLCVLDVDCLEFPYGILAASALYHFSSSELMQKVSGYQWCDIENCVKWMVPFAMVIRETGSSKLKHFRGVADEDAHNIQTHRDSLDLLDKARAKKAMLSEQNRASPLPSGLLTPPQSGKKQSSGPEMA
Chain of CDK3/Cyclin E (Homo sapiens) (Q00526 whole entry, looked up): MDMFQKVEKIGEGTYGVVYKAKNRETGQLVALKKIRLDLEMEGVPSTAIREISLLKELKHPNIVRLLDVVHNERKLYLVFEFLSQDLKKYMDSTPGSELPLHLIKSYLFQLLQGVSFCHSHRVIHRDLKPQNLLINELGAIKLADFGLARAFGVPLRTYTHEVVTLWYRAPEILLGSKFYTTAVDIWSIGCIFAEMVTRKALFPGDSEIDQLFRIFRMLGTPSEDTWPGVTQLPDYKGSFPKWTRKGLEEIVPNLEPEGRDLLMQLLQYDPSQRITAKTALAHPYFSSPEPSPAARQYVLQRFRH
Chain of Casein kinase I isoform gamma-3 (Homo sapiens) (Q9Y6M4 whole entry, looked up, canonical isoform): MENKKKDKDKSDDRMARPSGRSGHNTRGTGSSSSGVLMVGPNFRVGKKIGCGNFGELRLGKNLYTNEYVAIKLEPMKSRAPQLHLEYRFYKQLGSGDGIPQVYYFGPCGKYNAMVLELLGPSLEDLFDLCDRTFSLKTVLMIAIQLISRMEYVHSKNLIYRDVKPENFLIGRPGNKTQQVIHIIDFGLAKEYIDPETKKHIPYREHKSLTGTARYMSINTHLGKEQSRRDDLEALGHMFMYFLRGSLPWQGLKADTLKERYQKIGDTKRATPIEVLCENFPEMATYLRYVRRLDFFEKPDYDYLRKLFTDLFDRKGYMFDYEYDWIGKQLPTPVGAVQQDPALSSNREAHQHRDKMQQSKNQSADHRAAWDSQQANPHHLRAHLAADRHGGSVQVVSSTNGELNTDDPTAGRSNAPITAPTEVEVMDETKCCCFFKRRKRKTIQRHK

As for `Cc1ccc(C(=O)NC(C)C)cc1-c1ccc(C(=O)NCC2CC2)cc1`, the inhibition is -3.47% in assay [1]; -2.79% in assay [2]; -1.44% in assay [3]; 0.57% in assay [4]; 2.57% in assay [5]; 0.33% in assay [6]. Besides, the inhibition in assay [7] is -0.04%; in assay [8] it was -0.92%; in assay [9] it was 0.52%; in assay [10], 1.57%.

For the molecule `CNC(=O)c1cncc(/C=C/c2c(C)cccc2C)c1`, the inhibition in [1] is -0.99%; in [2], -1.38%; in [3], -0.55%; in assay [4], -3.38%; in [5], 1.17%; in assay [6], -3.98%. For the same molecule, the inhibition in [7] is 4.82%; in [8] it was -1.1%; in assay [9] it was -2.25%; in assay [10], -0.48%.

As to `CCN(CC)Cc1ccc(Nc2nccc(-c3cnn4ncccc34)n2)cc1`, the inhibition in assay [1] stood at 13.7%; in assay [2], 0.62%; in assay [3], 10.6%; in [4], 36.3%; in assay [5] it was 68.1%; in assay [6] it was 39.5%. The inhibition was found to be 82.5% in assay [7], 40.4% in [8], 70.1% in assay [9] and 28.6% in assay [10].

In the case of `O=C1Nc2ccc(I)cc2C1=Cc1cc(Br)c(O)c(Br)c1`, the inhibition in [1] was 6.34%; in assay [2], 3.79%; in assay [3] it was 3.16%; in assay [4] it was 2.76%; in assay [5], 1.43%; in [6] it was 4.61%. The inhibition in [7] is 3.86%; in assay [8], 1.77%; in [9], 3.35%; in assay [10], -4.12%.

As for `O=C1Nc2ccccc2/C1=C/Nc1ccc(-n2cncn2)cc1`, the inhibition in assay [1] was determined as 8.25%; in [2] it was 2.62%; in assay [3] it was 5.16%; in [4], 1.97%; in assay [5], 10.6%; in assay [6], 2.39%. For the same molecule, the inhibition in assay [7] was 13.3%; in assay [8], 6.28%; in assay [9], 22.2%; in assay [10] it was 7.69%.

Regarding `COc1ccc(C2=C(N3CCc4ccccc43)C(=O)NC2=O)cc1`, the inhibition is 4.63% in assay [1]; 1.81% in [2]; 3.33% in assay [3]; 1.56% in assay [4]; 3.2% in assay [5]; 3.48% in [6]. In addition, the inhibition in [7] was determined as 3.47%; in [8], 4.49%; in [9], 6.31%; in assay [10], 3.69%.

Regarding `Fc1ccc(-c2ncn(CCCN3CCOCC3)c2-c2ccncc2)cc1`, the inhibition in assay [1] is 0.86%; in assay [2] it was 0%; in [3] it was -0.19%; in assay [4], 0.43%; in [5], 2.72%; in assay [6], 1.19%. Besides, the inhibition in assay [7] is 0.72%; in [8] it was 2.29%; in assay [9], 5.92%; in assay [10], 2.27%.

As to `O=C1NC(=O)C(c2cccc(Cl)c2)=C1Nc1ccc(Cl)c(C(=O)O)c1`, the inhibition came out at 3.4% in assay [1]; 1.59% in assay [2]; 0.02% in assay [3]; 0.24% in assay [4]; 2.57% in assay [5]; 2% in [6]. The inhibition in assay [7] was found to be 9.11%; in assay [8] it was 1.73%; in assay [9], 1.86%; in [10] it was 3.54%.

Regarding `O=C(NCC1CC1)c1ccc(-c2cccc(C(=O)NC3CC3)c2)cc1`, the inhibition was 2.47% in assay [1]; 0.19% in assay [2]; 2.3% in assay [3]; -0.46% in assay [4]; 1.27% in assay [5]; 1.17% in [6]. The inhibition in assay [7] is 9.03%; in assay [8] it was 2.3%; in [9], 2.72%; in [10], -0.72%.

Consider `CCc1cccc(CC)c1/C=C/c1cncc(C(=O)NC)c1`, for which the inhibition was 5.11% in [1]; 2.87% in assay [2]; 4.99% in [3]; -0.08% in [4]; 1.65% in assay [5]; 1.26% in [6]. Moreover, the inhibition in [7] was 3.61%; in [8], 2.79%; in assay [9], 4.02%; in assay [10], -0.92%.

On to `CCc1nccc2c1nc(-c1nonc1N)n2CC`, for which the inhibition in [1] is 3.36%; in assay [2], -0.55%; in assay [3], 1.97%; in assay [4], 1.84%; in assay [5], 2.9%; in assay [6] it was 2.75%. Further, the inhibition in [7] is 4.67%; in assay [8] it was 1.55%; in assay [9], 3.62%; in assay [10] it was 1.31%.

With `COc1cccc(-n2cnc3c(N/N=C/c4ccncc4)ncnc32)c1`, the inhibition in assay [1] was -5.36%; in [2], -3.39%; in assay [3], -3.3%; in assay [4], -3.5%; in assay [5] it was 0.55%; in [6], -3.99%. Also, the inhibition in [7] is 8.02%; in [8], -3.22%; in assay [9], -2.32%; in assay [10] it was -0.66%.

Regarding `Nc1nccc(-c2c(-c3ccc(F)cc3)ncn2C2CCC(O)CC2)n1` (stereo not given), the inhibition in assay [1] was 3.41%; in [2], -1.07%; in assay [3], 10.8%; in [4], 0.17%; in assay [5] it was 5.68%; in assay [6], -0.46%. Further, the inhibition is -4.73% in [7], 0.06% in assay [8], 1.24% in assay [9] and -1% in assay [10].

For `CN(C)c1ccc2c(c1)/C(=C/Nc1ccc(S(N)(=O)=O)cc1)C(=O)N2`, the inhibition in assay [1] turned out to be 1.27%; in assay [2] it was 0.48%; in assay [3], 0.92%; in [4], 6.23%; in assay [5] it was 33.9%; in assay [6], 21.8%. The inhibition came to 82.6% in [7], 16.3% in [8], 54% in assay [9] and 5.6% in assay [10].

As for `COc1cccc(/C=N/Nc2ncnc3c2cnn3-c2cccc(OC)c2)c1`, the inhibition in assay [1] was 3.85%; in assay [2], 2.41%; in assay [3] it was 1.09%; in assay [4] it was 1.12%; in assay [5] it was 4.16%; in assay [6], 1.78%. Moreover, the inhibition in [7] is 5.08%; in assay [8], 2.49%; in assay [9], 3.83%; in [10] it was -2.31%.

With `CS(=O)(=O)CCNCc1ccc(-c2ccc3ncnc(Nc4ccc(OCc5ccccc5)c(Br)c4)c3c2)o1`, the inhibition in [1] was -0.24%; in [2], -0.8%; in assay [3] it was -2.02%; in assay [4], -4.43%; in [5] it was -2.83%; in [6] it was -2.31%. The inhibition in assay [7] is -1.03%; in assay [8], -1.96%; in [9] it was -0.05%; in assay [10] it was -2.03%.

`NS(=O)(=O)c1ccc(N/N=C2\C(=O)Nc3ccc(C(=O)NCCCn4ccnc4)cc32)cc1`: the inhibition in [1] was determined as 9.42%; in assay [2] it was 5.52%; in assay [3], 12.9%; in [4], 20.5%; in [5], 66.7%; in assay [6], 97.4%. Besides, the inhibition is 97.9% in [7], 65% in [8], 82.4% in assay [9] and 27.8% in [10].
